What all share (test): NCI-60 one-dose screen, 48 h (100 = growth as untreated, 0 = no growth, -100 = all killed)
Details in all cases: 10 µM unless noted

Assay [1] relates to SK-MEL-2 melanoma.
In assay [2] the test system is EKVX NSCLC.
The subject of assay [3] is SN12C renal.
Assay [4] relates to UO-31 renal.
Assay [5] deals with TK-10 renal.
Assay [6] has as its system ACHN renal.
Assay [7] deals with CAKI-1 renal.
The test system of assay [8] is A498 renal.
Assay [9] relates to CCRF-CEM leukemia.
Assay [10] relates to SR leukemia.
Assay [11] deals with RPMI-8226 leukemia.
The test system of assay [12] is OVCAR-8 ovarian.
Assay [13] relates to OVCAR-5 ovarian.
The test system of assay [14] is OVCAR-4 ovarian.
The subject of assay [15] is SK-OV-3 ovarian.
In assay [16] the test system is IGROV1 ovarian.
Assay [17] relates to OVCAR-3 ovarian.
The subject of assay [18] is HS 578T breast.
The test system of assay [19] is MOLT-4 leukemia.
For assay [20], the system named is NCI/ADR-RES ovarian.

The panel holds about 83,000 compounds, 20% with a hit somewhere; the sample as a whole holds those more often.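 Growth was measured after 48 h exposure to one concentration of compound in 96-well plates. Values under 10 count as active.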 Unmarked numbers belong to inactive results. Activity calls are given as the source filed them.

Turning to `CCOC(OCC)c1cnc2nc(NC(C)=O)[nH]c(=O)c2n1`, the growth is 95.4% in [1]; 109% in assay [2]; 101% in assay [3]; 82.6% in assay [4]; 104% in [5]; 103% in [6]. Also, the growth in [7] is 102%; in assay [8], 73%; in [9] it was 107%; in assay [10], 99.9%; in [11], 106%; in assay [12], 102%. For the same molecule, the growth in assay [13] is 101%; in assay [14], 107%; in [15] it was 106%; in [16], 101%; in assay [17], 113%; in [18], 102%.

On to `O=C1C=CN2C(=O)CC=CC2[C@@H]1O` (stereo partly specified), for which the growth in assay [1] is 113%; in [2], 121%; in assay [3], 106%; in [4] it was 78.2%; in assay [5] it was 118%; in [6], 109%. Further, the growth in assay [7] is 109%; in assay [8], 108%; in assay [9], 96.3%; in assay [19] it was 109%; in assay [11] it was 96.4%; in [12] it was 114%. Further, the growth in [13] is 121%; in assay [14], 110%; in [15] it was 104%; in assay [16], 118%; in assay [17] it was 120%; in [18], 121%. The growth in [20] is 106%.

Take `CC(C)(C)[Si](C)(C)OC1[C@@H](O[Si](C)(C)C(C)(C)C)[C@@H](CNC(=O)NC(=O)NC(=O)CI)O[C@H]1n1cnc2c(NC(=O)Nc3ccccc3)ncnc21` (stereo partly specified): the growth is 92.8% in assay [1]; 56.5% in assay [2]; 84.1% in [3]; -89.2% (active) in assay [4]; 46.6% in assay [5]; -22.7% (active) in [6]. Moreover, the growth in assay [7] is 47.8%; in [8] it was 73.8%; in assay [9], -38.5% (active); in [10], 2.35% (active); in assay [11], 35.2%; in [12] it was -9.33% (active). The growth in [13] is 67.3%; in [14], 42.9%; in assay [15] it was 92.6%; in [16] it was -65.4% (active); in assay [17], -63.5% (active); in [18], 67.4%. Further, the growth in assay [20] is 4.72% (active).

With `COc1ccc2nc(-c3ccc(-c4noc(-c5ccc(Cl)cc5)n4)cc3)[nH]c2c1`, the growth in assay [1] was 100%; in [2], 91.2%; in [3], 77.7%; in assay [4], 55.8%; in [5], 120%; in assay [6] it was 77.9%. The growth in [7] is 92.1%; in assay [8], 90.7%; in assay [9], 57%; in [19] it was 79%; in assay [11], 101%; in assay [12], 74.1%. In addition, the growth was 92.6% in assay [13]; -25.9% (active) in [14]; 90.7% in assay [15]; 78.1% in assay [16]; 64.9% in assay [17]; 62.1% in assay [18]. Besides, in assay [20], the growth is 47.1%.

As to `S=C(S)Oc1cccc2cccnc12`, the growth in assay [1] was 105%; in [2], 115%; in [3], 89.8%; in assay [4], 62.2%; in assay [5], 100%; in [6], 96.2%. For the same molecule, the growth in assay [7] is 91.7%; in assay [8], 105%; in assay [9], 103%; in [10], 87.7%; in assay [11] it was 106%; in [12], 108%. Further, the growth in assay [13] was 108%; in assay [14] it was 92.2%; in [15] it was 100%; in [16] it was 86.1%; in assay [17], 120%; in assay [18] it was 96.2%. Besides, the growth in assay [20] was 106%.

As for `COc1ccc(C2NC(=O)c3cc4c(cc3N2)OCO4)cc1` (stereo unspecified), the growth is 10.5% in [1]; 58.1% in assay [2]; 31.6% in [3]; 67.3% in [4]; 52.8% in assay [5]; 46.3% in [6]. The growth is 55.2% in [7]; 8.76% (active) in assay [8]; 14.8% in assay [9]; 16.5% in assay [19]; 27.8% in [11]; 22.3% in assay [12]. Also, the growth in [13] was 45.3%; in [14], 59.5%; in [15] it was -7.72% (active); in assay [16] it was 42.8%; in assay [17], -45.9% (active); in assay [18], 16.4%. The growth in assay [20] is 3.94% (active).

As to `N=C(N)c1ccc(NCCNc2ccc(C(=N)N)cc2)cc1`, the growth in [1] is 97.3%; in assay [2], 102%; in [3], 46%; in assay [4], 87.2%; in assay [5], 111%; in [6], 85.5%. For the same molecule, the growth was 74.3% in [7]; 90.2% in assay [8]; -71.7% (active) in [9]; -52.9% (active) in assay [19]; 82.8% in assay [11]; 92.4% in assay [12]. For the same molecule, the growth in assay [13] is 95.1%; in [14], 110%; in assay [15] it was 133%; in assay [16] it was 98.5%; in assay [17] it was 110%; in assay [18] it was 109%. Further, in [20], the growth is 99%.

As for `N=c1nc(N2CCCCC2)cc(N)n1O`, the growth in assay [1] was 118%; in [2], 108%; in assay [3], 98.8%; in assay [4], 104%; in [5], 112%; in assay [6], 97.5%. Further, the growth in assay [7] was 101%; in assay [8], 117%; in [9], 112%; in [19] it was 93%; in assay [11], 109%; in assay [12] it was 103%. Also, the growth in assay [13] was 103%; in [14], 92.5%; in assay [15], 103%; in assay [16], 118%; in assay [17], 112%; in [18] it was 109%. The growth in [20] was 122%.

Source of the values: PubChem BioAssay (NCI).
